# From PubChem BioAssay
# The list is not random: actives were taken first. Their share in the collection is about 20%.
# HCMV inh – human cytomegalovirus inhibition; HFF cells, HCMV-luciferase reporter, 72 h; hits give low values; activity change, negative = inhibition, % at 57.5 µM; actives 4.5% (n = 410,000); AID 1259415; in the data active = activity change below about -60%; inconclusive = no clear call, values can overlap the other calls; inactive = above about -39%; note: % is set by controls: 0 for no effect and ±100 for the full control effect
#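 Screen run at 2 compound doses on HFFs infected with reporter HCMV, MOI 1 PFU/cell. Luciferase activity from cell lysates at 72 h post infection gave inhibition relative to buffer-only and Salinomycin wells.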
# Pf growth 48h – P. falciparum growth inhibition at 48 hours (one generation). Potency, µM (doses to about 28.7 µM), for inactives: at the top dose activity change, negative = inhibition, most hits filed as inhibitors. AID 504832. actives 5.9% (n = 310,000). P. falciparum luciferase growth in erythrocytes, 48 h; note: potency is the fitted concentration of half-maximal effect; % is set by controls: 0 for no effect and ±100 for the full control effect
#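 Growth was read as firefly luciferase luminescence after a 48 h, 37 C, 5% CO2 exposure of compounds to reporter-bearing P. falciparum cultures (0.1% parasitemia, 2% hematocrit final) in Albumax-supplemented RPMI 1640.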
# Shiga inhibitor – Shiga toxin inhibition. Vero cells, Shiga toxin protein synthesis inhibition reporter. inhibition, % at 38.7 µM. actives 9.2% (n = 290,000). AID 2315; in the data active = inhibition mostly above about 28%, no sharp cut-off; inactive = mostly below about 43%; note: 0% is about no effect
# Pf growth 96h – P. falciparum growth inhibition at 96 hours; P. falciparum luciferase reporter growth, 96 h; Potency, µM (series often up to 28.7 µM), for the others: at the top dose activity change, negative = inhibition, actives largely listed as inhibitors; actives 6.9% (n = 320,000); AID 504834; note: potency is the fitted concentration of half-maximal effect; % is set by controls: 0 for no effect and ±100 for the full control effect
#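 Delayed-death screen, second-generation endpoint: infected erythrocytes, 2% hematocrit, 0.05% parasitemia final; 96 hours at 37 C, 5% CO2; luciferase detection reagent; luminescence decrease equals reduced growth.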
# CHX counter-1 – counter-screen for Shiga toxin inhibitors: cycloheximide protein synthesis inhibition; cell reporter, cycloheximide protein synthesis inhibition counterscreen; max response, %; actives 12% (n = 300,000); AID 2314; in the data active = max response mostly above about 13%, no sharp cut-off; inactive = mostly below about 14%; note: read at 38.3 µM for the half of the compounds with a filed dose; 0% is about no effect
# CHX counter-2 – affects protein synthesis reporter in cycloheximide counter-screen; shares compounds with Shiga inhibitor; actives 3% (n = 510); Cycloheximide counterscreen, protein synthesis reporter, Shiga toxin assay; Potency, µM (highest dose often 38.3 µM), inactives show at the highest dose activity (activation), hits mostly activators; calls by dose curve; note: potency is the fitted concentration of half-maximal effect; 0% is about no effect
# * = called active by the depositor; i = inactive; u = inconclusive; x = not tested or not shown. Unless noted, calls come from the whole dose curve; as a rule, active = well fitted inhibition curve with a large enough effect; inconclusive = small, poorly fitted or top-dose-only effect, or another doubt; inactive = no such curve, though single readings can be large or run the other way.
SMILES,HCMV inh,Pf growth 48h,Shiga inhibitor,Pf growth 96h,CHX counter-1,CHX counter-2
Cc1ccc(C)n1-c1ccc(NC(=O)c2ccccc2)cc1,6,u,32*,12µM*,7,u
CN(C)CC(O)COc1cccc(OCC(O)CN(C)C)c1 (stereo not drawn),-15,u,-4,u,-5,x
CCC(C)c1cc([N+](=O)[O-])cc([N+](=O)[O-])c1OC(C)=O (stereo not drawn),x,x,25*,x,7,1%
CCn1c2ccccc2c2cc(NC(=O)c3cccc([N+](=O)[O-])c3)ccc21,28,u,61*,41%,9,-3%
O=C(NCCc1ccccc1)C1CCCN1S(=O)(=O)c1ccccc1 (stereo not drawn),13,13%,22*,-4%,8,4%
O=C1CCC(C(=O)N2CCc3c(Cl)cccc3C2)CN1CCCN1CCOCC1 (stereo not drawn),x,-14%,-16,-25%,11,x
Cc1nc(-c2ccccc2)sc1C1(C)CC(c2cccc([N+](=O)[O-])c2)=NO1 (stereo not drawn),49,70%,30*,41%,1,1%
CN(C)S(=O)(=O)c1ccc(C(=O)Nc2ccc(CN3CCCC3)cc2)cc1,0,u,51*,x,7,1%
O=C(c1cc2ccccc2oc1=O)N(Cc1ccccc1)CC1CCCO1 (stereo not drawn),13,u,16,u,6,x
Cc1ccc(CSC(Nc2ccc(F)cc2)=C(C#N)C#N)cc1,-100*,u,21*,u,1,0%
COc1cccc(Oc2ccc(S(=O)(=O)N3CCOCC3)cc2[N+](=O)[O-])c1,-29,x,x,x,x,x
CCOC(=O)c1ccc(N2CSC3=C(C#N)C(c4cccs4)CC(=O)N3C2)cc1 (stereo not drawn),18,x,-2,-6%,2,x
CCN(CC)c1ccc(C2C(C(=O)OC(C)C)C(=O)CC(C)(O)C2C(=O)OC(C)C)cc1 (stereo not drawn),-14,x,-9,10%,-4,x
Cc1ccc2c(N)[nH]nc2n1,26,43%,82*,-14%,11,-1%
Cc1cc(Br)ccc1SCC(=O)OCC(=O)Nc1ccc2[nH]c(=O)[nH]c2c1,-5,0%,x,23%,x,x
CSc1nc(C)c2cc(C)oc2n1,-25,16%,71*,0.37µM*,-3,-2%
COc1ccc(N2CCN(C(=O)c3ccc(-c4ccccc4)cc3)CC2)cc1,x,6%,18,7%,9,x
COc1ccc(C(=O)NC(C)c2nc3ccccc3[nH]2)cc1OC (stereo not drawn),1,5%,2,u,-2,x
COc1cccc(OC)c1CNC(=O)C1CCC(=O)N(CC2CCCCC2)C1 (stereo not drawn),7,u,-2,-1%,9,x
O=C(Cn1c(=O)n(Cc2ccccc2)c(=O)c2oc3ccccc3c21)Nc1ccc(Cl)cc1,-3,x,x,x,x,x
CCc1ccccc1Oc1coc2cc(O)ccc2c1=O,-2,8%,-12,u,-4,x
Cc1cc(C)n(-c2nc(NCC(C)O)c3c4c(sc3n2)COC(C)(C)C4)n1 (stereo not drawn),-10,u,-5,u,-3,x
CC(=O)c1cc2c(cc1NC(=O)c1c(-c3ccccc3)noc1C)OCO2,-1,7%,-29,-7%,-2,x
COc1cccc(OC)c1OCCCOc1ccc(C)cc1Br,-26,u,22*,21%,7,2%
O=[N+]([O-])c1cn(Cc2ccccc2)cn1,20,-1%,-12,u,-2,x
SMILES,HCMV inh,Pf growth 48h,Shiga inhibitor,Pf growth 96h,CHX counter-1,CHX counter-2
Cc1ccc(CNc2ccc(O)cc2)cc1,-6,u,43,x,24,x
COc1ccccc1C(=O)Nc1ccc(N2CCN(C(C)=O)CC2)cc1,u,-3%,53*,8%,2,-2%
O=C(Cc1ccccc1)Nc1ccc(NC(=O)c2ccc(Br)cc2)cc1,22,-9%,x,u,-2,x
CCC(C)c1ccc(NC(=O)CSc2nncn2N)cc1 (stereo not drawn),35,51%,35,81%,26,x
CCOC(=O)c1c(NC(=O)C2=C(C)NC(=S)NC2c2ccc(CC)cc2)sc(C)c1C (stereo not drawn),x,u,11,u,11,x
COc1ccc(Cn2nnnc2C(C(C)C)N(Cc2ccco2)Cc2cccs2)cc1 (stereo not drawn),-14,u,44*,79%,8,0%
Cc1ccc(C(=O)Nc2ccccc2C(=O)N2CCN(c3ccccc3)CC2)cc1,-32,22%,-7,114%,-3,x
CCOC(=O)N1CCN(C(=O)Nc2ccc3nc(C)c(C)nc3c2)CC1,0,u,136*,11%,6,-2%
O=C(Cc1c(F)cccc1Cl)c1ccc(O)cc1O,6,56%,101*,19%,0,-3%
COc1cc(C)ccc1OCc1cc(C(=O)NCCN2CCCC(O)C2)no1 (stereo not drawn),19,30%,5,u,-2,x
O=C(CN1CCCCCC1)Nc1cccc(Br)c1,u,-1%,-11,58%,-1,x
CCOC(=O)C1CCN(C(=O)c2ccc(-n3ccc4ccccc43)s2)CC1,100,x,x,x,x,x
Cc1cc(C)n(-c2nc(SCCN(C)C)c3c4c(sc3n2)COC(C)(C)C4)n1,11,1.9µM*,80*,1.5µM*,-4,-5%
Cc1ccc(N2CCN(C(=O)c3ccccc3NC(=O)c3ccccc3C(=O)O)CC2)cc1,-103*,34%,39*,13%,3,-1%
O=C(O)CCSc1nnc(SCC(=O)NC2CCS(=O)(=O)C2)s1 (stereo not drawn),29,x,x,x,x,x
N#Cc1c(-c2ccccc2)cc(-c2ccccc2)nc1SCC(O)CS(=O)(=O)Cc1ccccc1 (stereo not drawn),-10,x,x,x,x,x
Cc1ccc(S(=O)(=O)N2CCCN(S(=O)(=O)c3ccc(C(F)(F)F)cc3)CC2)cc1,-16,97%,-3,-31%,-4,x
O=C(NCCSCc1ccccc1)c1ccc(F)cc1,-10,u,33,u,21,x
CN1CCc2c(sc3c2C(=O)NC(c2ccc4c(c2)OCO4)N3)C1 (stereo not drawn),-17,5%,29*,-3%,15,4%
CC1(C(=O)Nc2nnc(C(C)(C)C)s2)Cc2ccccc2C(=O)O1 (stereo not drawn),44,-10%,3,u,-1,x
CCC(C)(C)NC(=O)C(c1cccc(OC)c1OC)N(Cc1ccccc1)C(=O)CCC(=O)Nc1cc(C)on1 (stereo not drawn),u,u,-10,21%,-4,x
Cc1[nH]c2ccccc2c1/C=N/NC(=S)NCc1ccccc1,11,203%,-11,7%,13,x
CC(OC(=O)c1ccc2c(=O)n3c(nc2c1)CCC3)C(N)=O (stereo not drawn),-10,20%,51*,23%,11,1%
COC(=O)c1c(NS(C)(=O)=O)sc2c1CCCC2,-18,20%,28*,x,-2,0%
